Viral titer (log10 TCID50) data for 10 molecules are collected here from PubChem BioAssay AID602454 (National Center for Advancing Translational Sciences (NCATS), 2012).

Results filed as inconclusive are left out. Activity calls are given as the source filed them. How the calls were made is not given here.

One experiment in a line: qHTS Assay for Inhibitors of Influenza NS1 Protein Function: Viral Replication TCID50. The conditions noted are these: Influenza virus replication in cells, at 10 µM, stronger effect = lower value. The text has this: Influenza is a world-wide public health problem and emerging forms of the virus have the potential to cause a pandemic of equal or greater magnitude to the outbreaks recorded in 1918, 1957 or 1968. Vaccine development is proceeding and there also exist two classes of anti-influenza compounds. However these therapeutic modalities are neither fully effective nor widely enough available to fulfill global needs. In addition their potential usefulness against newly emergent strains is not known. Efforts are needed to develop novel agents against influenza virus, including broad-spectrum agents. Identification of small molecules that inhibit NS1 function either directly or by interfering with specific cellular pathways may be a key to increasing our defense against the virus.
We have miniaturized and optimized a cell based assay in which NS1 from influenza A is expressed in the budding yeast S. cerevisiae. NS1 is a multi-functional protein that counters the host innate immune response and facilitates viral versus cellular gene expression. Expression of NS1 causes a pronounced slow growth phenotype in yeast due to its intrinsic molecular activities. Small molecules that suppress the slow growth phenotype can be identified by a straightforward growth recovery assay using optical density (OD) as the measurement. The same yeast strain not expressing NS1 was used as positive control in the yeast growth recovery assay.
Hits resulting from the primary screen and other follow-up screens, were tested in two concentrations in this viral replication assay.
NIH Chemical Genomics Center [NCGC]
NIH Molecular Libraries Probe Centers Network [MLPCN]
Assay Submitter (PI): Daniel Engel, University of Virgina
Cell monolayers were infected at an m.o.i. of 0.1 for 48 h in the presence or absence of the compound, which was added at the beginning of infection. Virus titres were determined by TCID50 analysis (Reed, L. J. & Muench, H. (1938). A simple method of estimating fifty per cent endpoints. Am J Epidemiol 27, 493-497)
For orientation: Quantitative high-throughput screening tests each substance at several concentrations.
Take `COc1cc(-c2c(C#N)c(N)nc3c2c(C)nn3-c2ccc(C)c(C)c2)ccc1O`: the viral titer (log10 TCID50) is 8.5 (active).

Take `COc1cc(-c2ccnc3c2c(C)nn3-c2ccccc2)ccc1O`: the viral titer (log10 TCID50) was 9 (active).

With `COc1cccc(-n2nc(C)c3c(-c4ccc(O)c(OC)c4)ccnc32)c1`, the viral titer (log10 TCID50) is 9 (active).

Turning to `COc1cccc(-c2ccnc3c2c(C)nn3-c2ccc(F)cc2)c1`, the viral titer (log10 TCID50) was 8.5 (active).

Turning to `COc1ccc(-c2c3c(C)nn(-c4ccccc4)c3nc3[nH]c(=O)[nH]c(=O)c23)cc1OC`, the viral titer (log10 TCID50) was 8.33 (active).

With `COc1ccc(-c2ccnc3c2c(C)nn3-c2ccc(F)cc2)cc1OC`, the viral titer (log10 TCID50) was 8.66 (active).

Regarding `COc1cc(-c2c(C#N)c(=O)[nH]c3c2c(C)nn3-c2ccccc2)cc(OC)c1OC`, the viral titer (log10 TCID50) is 7.66 (active).

As for `COc1ccc(-c2c(C#N)c(=O)[nH]c3c2c(C)nn3-c2ccc(F)cc2)cc1OC`, the viral titer (log10 TCID50) was 9 (active).

Turning to `COc1cc(-c2c(C#N)c(N)nc3c2c(C)nn3-c2ccc(C)c(C)c2)cc(OC)c1OC`, the viral titer (log10 TCID50) is 9 (active).

Turning to `COc1cc(-c2c(C#N)c(=O)[nH]c3c2c(C)nn3-c2ccccc2)ccc1O`, the viral titer (log10 TCID50) was 7.66 (active).

The same experiment, now with this note: Influenza virus replication in cells, viral titer, at 5 µM, stronger effect = lower value.
On to `COc1cc(-c2c(C#N)c(N)nc3c2c(C)nn3-c2ccc(C)c(C)c2)ccc1O`, for which the viral titer (log10 TCID50) came out at 8.66.

`COc1cc(-c2ccnc3c2c(C)nn3-c2ccccc2)ccc1O` showed a viral titer (log10 TCID50) of 9.

As for `COc1cccc(-n2nc(C)c3c(-c4ccc(O)c(OC)c4)ccnc32)c1`, the viral titer (log10 TCID50) amounted to 9.

In turn, `COc1cccc(-c2ccnc3c2c(C)nn3-c2ccc(F)cc2)c1` came in with a viral titer (log10 TCID50) of 9.

For the molecule `COc1ccc(-c2c3c(C)nn(-c4ccccc4)c3nc3[nH]c(=O)[nH]c(=O)c23)cc1OC`, the viral titer (log10 TCID50) was determined as 9.

As for `COc1ccc(-c2ccnc3c2c(C)nn3-c2ccc(F)cc2)cc1OC`, the viral titer (log10 TCID50) stood at 9.

Take `COc1cc(-c2c(C#N)c(=O)[nH]c3c2c(C)nn3-c2ccccc2)cc(OC)c1OC`: the viral titer (log10 TCID50) worked out at 8.5.

`COc1ccc(-c2c(C#N)c(=O)[nH]c3c2c(C)nn3-c2ccc(F)cc2)cc1OC`: the viral titer (log10 TCID50) was 9.

The molecule `COc1cc(-c2c(C#N)c(N)nc3c2c(C)nn3-c2ccc(C)c(C)c2)cc(OC)c1OC` showed a viral titer (log10 TCID50) of 9.

As to `COc1cc(-c2c(C#N)c(=O)[nH]c3c2c(C)nn3-c2ccccc2)ccc1O`, the viral titer (log10 TCID50) came out at 8.5.
